Test results published in PubChem BioAssay AID1159580 (chemical genetic matrix, 2015).
“And” between values parts separate entries of the source, which are not always exact repeats. Equal entries are not always repeated. Hit rate of the full screen: of about 5,500 compounds, about 2,000 (36%) were called active. About 18% were inconclusive and are not listed. Cut-off read from the data, not from the text of the source: active = normalized growth mostly below about 0.91 (no sharp cut-off); inconclusive = no clear call, values can overlap the other calls; inactive = mostly above about 0.92. The list shows a part of the results.

Assay: chemical genetic growth profiling, strain panel (AID 1159580);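 note: tested at 20 µM; growth read once vehicle control cultures reached saturation at 30 °C; 1 = growth at the plate median or of vehicle wells; lower values mean less growth of the strain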
Conditions: S. cerevisiae deletion strains, growth OD

Measured: normalized growth

Cc1cc(C(C)(C)C)cc(C)c1CC1=NCCN1
inactive: locus YAL013W, strain DEP1, stronger effect = lower value 1.02 and 0.999 | locus YAL021C, strain ccr4, stronger effect = lower value 0.987 | locus YAL026C, strain drs2, stronger effect = lower value 0.986 | locus YAL030W, strain snc1, stronger effect = lower value 1 | locus YAL040C, strain CLN3, stronger effect = lower value 0.976 | locus YBL061C, strain skt5, stronger effect = lower value 0.999 | locus YBR009C, strain hhf1, stronger effect = lower value 0.957 | locus YBR021W, strain FUR4, stronger effect = lower value 1.02 | locus YBR023C, strain chs3, stronger effect = lower value 1.01 | locus YBR171W, strain sec66, stronger effect = lower value 1.01 | locus YBR229C, strain ROT2, stronger effect = lower value 1.01 | locus YBR231C, strain swc5, stronger effect = lower value 1 | locus YBR279W, strain paf1, stronger effect = lower value 0.993 | locus YCL011C, strain gbp2, stronger effect = lower value 0.988 | locus YCL016C, strain dcc1, stronger effect = lower value 0.99 | locus YCL029C, strain bik1, stronger effect = lower value 1.01 | locus YCL061C, strain MRC1 (second series), stronger effect = lower value 0.999 | locus YCL061C, strain MRC1, stronger effect = lower value 1.02 | locus YCL069W, strain vba3, stronger effect = lower value 1 | locus YCR088W, strain abp1, stronger effect = lower value 0.996 | locus YDL005C, strain med2, stronger effect = lower value 1.01 | locus YDL035C, strain GPR1, stronger effect = lower value 1.03 | locus YDL040C, strain nat1, stronger effect = lower value 1 | locus YDL074C, strain BRE1, stronger effect = lower value 1.02 | locus YDL101C, strain DUN1, stronger effect = lower value 1.01 | locus YDL134C, strain PPH21, stronger effect = lower value 1.02 | locus YDL185W, strain tfp1, stronger effect = lower value 1.01 | locus YDL192W, strain arf1, stronger effect = lower value 1.01 | locus YDR001C, strain nth1, stronger effect = lower value 1.01 | locus YDR069C, strain doa4, stronger effect = lower value 1.02 | locus YDR101C, strain arx1, stronger effect = lower value 1 | locus YDR137W, strain rgp1, stronger effect = lower value 0.994 | locus YDR150W, strain NUM1, stronger effect = lower value 1.02 | locus YDR159W, strain sac3, stronger effect = lower value 0.941 | locus YDR162C, strain NBP2, stronger effect = lower value 1.01 | locus YDR195W, strain ref2 1.01 | locus YDR297W, strain sur2, stronger effect = lower value 1 | locus YDR318W, strain mcm21, stronger effect = lower value 0.995 | locus YDR334W, strain swr1, stronger effect = lower value 0.993 | locus YDR335W, strain msn5, stronger effect = lower value 0.999 | locus YDR363W, strain ESC2, stronger effect = lower value 1 | locus YDR388W, stronger effect = lower value 1 | locus YDR392W, strain spt3, stronger effect = lower value 0.926 | locus YDR502C, strain sam2, stronger effect = lower value 0.998 | locus YEL003W, strain gim4, stronger effect = lower value 1.01 | locus YEL037C, strain rad23, stronger effect = lower value 1 | locus YEL061C, strain CIN8 (second series), stronger effect = lower value 0.997 | locus YEL061C, strain CIN8, stronger effect = lower value 1.02 | locus YER002W, strain NOP16, stronger effect = lower value 1 | locus YER015W, strain faa2, stronger effect = lower value 0.998 | locus YER016W, strain bim1, stronger effect = lower value 0.973 | locus YER110C, stronger effect = lower value 0.994 | locus YER111C, strain swi4, stronger effect = lower value 1 | locus YER155C, strain BEM2 (second series), stronger effect = lower value 1.02 | locus YER155C, strain BEM2, stronger effect = lower value 1.01 | locus YER167W, strain BCK2, stronger effect = lower value 1.01 | locus YFR010W, strain ubp6, stronger effect = lower value 1.02 | locus YGL078C, strain dbp3, stronger effect = lower value 1 | locus YGL086W, strain mad1, stronger effect = lower value 1 | locus YGL167C, strain pmr1, stronger effect = lower value 1 | locus YGL173C, strain kem1, stronger effect = lower value 1.02 | locus YGL227W, strain vid30, stronger effect = lower value 1 | locus YGL240W, strain doc1, stronger effect = lower value 1.03 | locus YGL248W, strain PDE1, stronger effect = lower value 1 | locus YGL253W, strain hxk2, stronger effect = lower value 0.977 | locus YGR078C, strain PAC10, stronger effect = lower value 1.01 | locus YGR135W, strain pre9, stronger effect = lower value 1 | locus YGR229C, strain SMI1, stronger effect = lower value 1.02 | locus YGR252W, strain gcn5, stronger effect = lower value 0.951 | locus YHR013C, strain ard1, stronger effect = lower value 0.971 | locus YHR027C, strain rpn1, stronger effect = lower value 0.993 | locus YHR030C, strain SLT2, stronger effect = lower value 1.02 and 1.01 | locus YHR079C, strain IRE1 (second series), stronger effect = lower value 0.995 | locus YHR079C, strain IRE1, stronger effect = lower value 1.01 | locus YHR094C, strain hxt1, stronger effect = lower value 1 | locus YHR129C, strain ARP1, stronger effect = lower value 1.01 | locus YHR142W, strain chs7, stronger effect = lower value 1.02 | locus YHR200W, strain rpn10, stronger effect = lower value 1 | locus YIL066C, strain RNR3, stronger effect = lower value 1.02 | locus YIL073C, strain SPO22, stronger effect = lower value 1.04 | locus YIL125W, strain kgd1, stronger effect = lower value 0.997 | locus YIR030C, strain dcg1, stronger effect = lower value 1 | locus YJL092W, strain hpr5, stronger effect = lower value 1.02 | locus YJL095W, strain BCK1 (second series), stronger effect = lower value 1.01 | locus YJL095W, strain BCK1, stronger effect = lower value 1.01 and 0.982 | locus YJL115W, strain asf1, stronger effect = lower value 0.985 | locus YJL129C, strain trk1, stronger effect = lower value 1.02 | locus YJL134W, strain LCB3, stronger effect = lower value 1.01 | locus YJL154C, strain vps35, stronger effect = lower value 1.01 | locus YJL164C, strain tpk1, stronger effect = lower value 0.98 | locus YJL166W, strain qcr8, stronger effect = lower value 1.03 | locus YJL168C, strain set2, stronger effect = lower value 0.998 | locus YJL187C, strain SWE1 (second series), stronger effect = lower value 1.03 | locus YJR043C, strain POL32, stronger effect = lower value 1 | locus YJR066W, strain TOR1, stronger effect = lower value 0.937
